Assay results published in the supplement of paper PMC9694430.
Where “and” joins values, the source holds several entries; their conditions need not be identical. Equal entries are not always repeated. Structures can show the parent of a compound that is named as a salt.

Columns and labels:
Test in all cases: thermal shift delta Tm vs DMSO control; higher = stronger stabilization (binding)
Conditions in all cases: 12.5 µM; protein concentration 2 µM
[1] = test system: LOC_OS01G01410-cb001
Method in brief: (§1)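 Thermal shift values come from differential scanning fluorimetry on purified rice kinase domains made in E. coli, with melting temperatures obtained from Boltzmann fits. Samples of 19.5 μl held 2 μM kinase, 100 mM potassium phosphate pH 7.5, 150 mM NaCl, 10% glycerol, 5 × SYPRO Orange and compound in DMSO, and were heated from 25°C to 95°C at 0.05°C/s. Each shift is a triplicate mean relative to the DMSO-only protein sample.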

[2] = test system: LOC_OS01G02750-cb003
Method in brief: as §1

[3] = test system: LOC_OS01G10900-cb004
Method in brief: as §1

[4] = test system: LOC_OS01G13800-cb001
Method in brief: as §1

[5] = test system: LOC_OS01G14860-cb001
Method in brief: as §1

[6] = test system: LOC_OS01G21960-cb002
Method in brief: as §1

[7] = test system: LOC_OS01G39600-cb002
Method in brief: as §1

[8] = test system: LOC_OS01G48390-cb002
Method in brief: as §1

[9] = test system: LOC_OS01G51400-cb002
Method in brief: as §1

[10] = test system: T1, LOC_OS01G52050-cb004
T1 sequence (whole entry): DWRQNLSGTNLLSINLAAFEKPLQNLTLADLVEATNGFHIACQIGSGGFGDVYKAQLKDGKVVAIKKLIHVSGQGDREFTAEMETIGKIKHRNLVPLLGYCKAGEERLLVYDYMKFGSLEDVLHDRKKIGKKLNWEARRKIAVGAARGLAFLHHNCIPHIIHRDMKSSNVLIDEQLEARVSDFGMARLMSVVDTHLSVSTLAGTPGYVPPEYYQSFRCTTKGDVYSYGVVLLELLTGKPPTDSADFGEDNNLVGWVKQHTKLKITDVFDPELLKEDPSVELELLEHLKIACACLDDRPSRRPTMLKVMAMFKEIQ
Method in brief: as §1
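Note: purified Escherichia coli-expressed rice kinase domain construct.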

SMILES	thermal shift delta Tm [1]	thermal shift delta Tm [2]	thermal shift delta Tm [3]	thermal shift delta Tm [4]	thermal shift delta Tm [5]	thermal shift delta Tm [6]	thermal shift delta Tm [7]	thermal shift delta Tm [8]	thermal shift delta Tm [9]	thermal shift delta Tm [10]
COc1cc2nccc(Oc3ccc(NC(=O)Nc4cc(C)on4)c(Cl)c3)c2cc1OC [Tivozanib (AV-951)]	1.87 °C	1.12 °C	1.76 °C	0.05 °C	0.65 °C	0.54 °C	-0.67 °C	1.22 °C	-0.16 °C	6.73 °C
Nc1nc(Nc2ccc(S(N)(=O)=O)cc2)nn1C(=O)c1c(F)cccc1F	4.86 °C	1.06 °C	0.71 °C	0.59 °C	5.95 °C	1.73 °C	4.79 °C	5.9 °C	0.49 °C	5.43 °C
Cn1nccc1Nc1nccc(-c2ccn([C@H](CO)c3ccc(Cl)c(F)c3)c(=O)c2)n1	0.99 °C	1.21 °C	0.24 °C	-0.2 °C	5 °C	0.94 °C	0.18 °C	0.6 °C	0.59 °C	0.85 °C
Nc1cccc(-c2cc3c(Oc4cccc(O)c4)ncnc3[nH]2)c1	2.64 °C	1.81 °C	1.53 °C	0.59 °C	4.88 °C	1.92 °C	3.68 °C	2.32 °C	0.45 °C	2.13 °C
CCCCCCCCCCCCCCCCOP(=O)([O-])OCC[N+](C)(C)C [Miltefosine]	-6.86 °C	-17.5 °C	-2.68 °C	-7.38 °C	-3.1 °C	-5.94 °C	-5.77 °C	-3.18 °C	-3.78 °C	-6.22 °C
CCCCCCCCCCCCCCCCCCOP(=O)([O-])OC1CC[N+](C)(C)CC1 [Perifosine (KRX-0401)]	-2.46 °C	-3.08 °C	-2.19 °C	-2.02 °C	-1.55 °C	-1.07 °C	-4.67 °C	-1.63 °C	-3.01 °C	-2.26 °C
COc1ccc(-c2cc3nccn3c(Nc3ncccc3C(N)=O)n2)cc1OC	1.05 °C	1.45 °C	1.83 °C	0.09 °C	6.47 °C	2.98 °C	0.18 °C	1.07 °C	0.17 °C	2.44 °C
COc1ccc([C@@H]2OC[C@H]3[C@@H]2CO[C@@H]3c2ccc(O[C@@H]3O[C@H](CO)[C@@H](O)[C@H](O)[C@H]3O)c(OC)c2)cc1OC [Forsythin]	0.23 °C	1.02 °C	0.51 °C	-0.29 °C	0.27 °C	0.16 °C	-0.84 °C	0.13 °C	0.31 °C	1.57 °C
CN(c1ncccc1CNc1nc(Nc2ccc3c(c2)CC(=O)N3)ncc1C(F)(F)F)S(C)(=O)=O	1.79 °C and 2.31 °C	3.54 °C and 4.36 °C	1.71 °C and 2.09 °C	-0.44 °C and -0.69 °C	4.96 °C and 3.99 °C	2.13 °C and 2.41 °C	8.29 °C and 12.3 °C	2.62 °C and 2.82 °C	1.29 °C and 1.71 °C	5.25 °C and 6.24 °C
N#CCNC(=O)c1ccc(-c2ccnc(Nc3ccc(N4CCOCC4)cc3)n2)cc1 [Momelotinib (CYT387)]	2.55 °C	0.08 °C	1.02 °C	0.1 °C	5.59 °C	2.72 °C	2.38 °C	0.91 °C	0.13 °C	3.27 °C
COc1cc2c(N3CCN(C(=O)Nc4ccc(OC(C)C)cc4)CC3)ncnc2cc1OCCCN1CCCCC1 [Tandutinib (MLN518)]	0.23 °C	1.12 °C	0.43 °C	0.92 °C	0.05 °C	0.83 °C	0.57 °C	-0.07 °C	0.02 °C	0.86 °C
O=C(NCCO)c1cccc(-c2cc(Nc3ccc(OC(F)(F)F)cc3)ncn2)c1	0.32 °C	0.32 °C	0.34 °C	0.62 °C	1.32 °C	0.44 °C	0.3 °C	2.99 °C	0.2 °C	1.46 °C
C=CC(=O)Nc1cccc(Nc2nc(Nc3ccc(NC4CN(CCF)C4)cc3OC)ncc2C(F)(F)F)c1	0.5 °C	-0.47 °C	0.12 °C	-0.76 °C	0.1 °C	0.07 °C	1.11 °C	2.29 °C	0.35 °C	0.31 °C
C[C@H]1CNCCCN1S(=O)(=O)c1cccc2cncc(F)c12 [Ripasudil (K-115) hydrochloride dihydrate]	0.29 °C	1.34 °C	0.28 °C	1.05 °C	0.24 °C	0.88 °C	0.39 °C	0.68 °C	0.21 °C	0.63 °C
O=C(NC[C@H](O)CO)c1ccncc1Nc1ccc(I)cc1F	0.13 °C	0.07 °C	1.79 °C	0.34 °C	0.16 °C	0.66 °C	-0.15 °C	0.13 °C	-0.03 °C	0.02 °C
COc1cc2ncnc(Oc3ccc(CC(=O)Nc4cnn(C(C)C)c4)cc3)c2cc1OC	0.27 °C	0 °C	0.09 °C	-0.43 °C	0.03 °C	0.08 °C	-1.25 °C	0.97 °C	0.22 °C	-0.1 °C
NC(=O)c1ccc2nc(-c3ccc(Oc4ccc(Cl)cc4)cc3)[nH]c2c1 [Chk2 Inhibitor II (BML-277)]	0.54 °C	1.86 °C	2.68 °C	-0.46 °C	0.95 °C	0.75 °C	0.45 °C	1.43 °C	0.88 °C	1.84 °C
CCOc1cc2ncc(C#N)c(Nc3ccc(OCc4ccccn4)c(Cl)c3)c2cc1NC(=O)/C=C/CN(C)C [Neratinib (HKI-272)]	1.9 °C	1.42 °C	1 °C	0.47 °C	6.67 °C	0.71 °C	5.12 °C	0.77 °C	0.27 °C	2.11 °C
S=C(NCc1ccc2c(c1)OCO2)N1CCN(c2ncnc3c2oc2ccccc23)CC1 [Amuvatinib (MP-470)]	0.66 °C	-0.56 °C	0.77 °C	1.03 °C	0.42 °C	0.46 °C	0.21 °C	0.88 °C	0.31 °C	1.3 °C
